Screening results (PubChem BioAssay)
Only some compounds are listed: those with a hit (about 12% of all), similar ones and a draw of the others.
LASV entry inh: inhibitors of Lassa virus binding or cell entry. Lassa virus pseudotype entry inhibition, cell reporter. Potency, µM (top dose mostly 37.9 µM), most hits filed as inhibitors. 1.2% of 300,000 active; calls by dose curve; tested in HEK293 cells; further: nearly all actives have a fitted effect of over 50% in size
CHX counter: counter-screen hit for Shiga toxin inhibitors, cycloheximide | cell reporter, cycloheximide protein synthesis inhibition counterscreen | max response, % | 12% of 300,000 active; in the data active means max response mostly above about 13%, no sharp cut-off; inactive means mostly below about 14%; further: read at 38.3 µM for the half of the compounds with a filed dose
Shiga inhibitor: blocks Shiga toxin action in Vero cells | Vero cells, Shiga toxin protein synthesis inhibition reporter | inhibition, % at 38.7 µM | 9.2% of 290,000 active | AID 2315; in the data active means inhibition mostly above about 28%, no sharp cut-off; inactive means mostly below about 43%
Marburg entry inh: blocks Marburg virus binding to or entry into cells; 1.8% of 300,000 active; Potency, µM (titrated, usually from 37.8 µM), hits mostly inhibitors; Marburg virus pseudotyped entry inhibition, cell reporter; calls by dose curve; tested in HEK293 cells
A number is an active result.

O=C(CN1C(=O)NC2(CCCc3ccccc32)C1=O)c1ccc(F)c(F)c1 (stereo not drawn) was read as LASV entry inh inactive and Marburg entry inh inactive.
Screening O=c1[nH]c2cc3c(cc2cc1CN(CC1CCCO1)S(=O)(=O)c1ccc(Cl)cc1)OCCO3 (stereo not drawn) returned LASV entry inh inactive, CHX counter 67.0, Shiga inhibitor 182.6 and Marburg entry inh inactive.
For Cc1cc(C)nc(NC(=O)CSc2nc3ccccc3o2)n1 the results were LASV entry inh inactive, CHX counter 51, Shiga inhibitor 58 and Marburg entry inh inactive.
`CC(NC(=O)C1CCN(C(=O)c2ccc(-n3ccc4ccccc43)s2)CC1)c1ccccc1` (stereo not drawn) gave LASV entry inh inactive.
`CSc1cccc(NS(=O)(=O)c2cc(Br)cnc2N)c1` gave CHX counter inactive and Shiga inhibitor inactive.
`N/C(=N\OC(=O)c1ccc2c(c1)OCO2)c1cccc(Br)c1` gave CHX counter 30.4, Shiga inhibitor 86.8 and Marburg entry inh inconclusive.
`CCOc1ccccc1NC(=O)[C@@H](NC(=O)c1ccccc1F)C(C)C` gave LASV entry inh inactive, CHX counter inactive, Shiga inhibitor inactive and Marburg entry inh inconclusive.
CCOc1ccc(C(=O)Nc2nc3ccccc3[nH]2)cc1OCC was read as CHX counter 51, Shiga inhibitor 105 and Marburg entry inh 11µM.
CCn1cc(C(=O)NCCN(C)C)c(=O)c2cc(F)c(N3CCN(C)CC3)cc21 was read as LASV entry inh inactive, CHX counter inactive, Shiga inhibitor inactive and Marburg entry inh 11µM.
`O=C(Nc1nc2cc3c(cc2s1)OCCO3)C1=COCCO1` gave CHX counter inactive and Shiga inhibitor inactive.
COc1ccc(NC(=O)COC(=O)C2=COCCO2)cc1OC was read as LASV entry inh inactive, CHX counter inactive, Shiga inhibitor inactive and Marburg entry inh inactive.
`CC(=O)c1sc(Nc2nc3ccc(F)cc3s2)nc1C` gave LASV entry inh inconclusive, CHX counter 52, Shiga inhibitor 97 and Marburg entry inh inconclusive.
For COc1ccc(C(=O)CSc2cc(C)[nH]c(=O)n2)cc1 the results were CHX counter 40 and Shiga inhibitor 64.
`CC(OC(=O)c1c2c(nc3ccccc13)/C(=C\c1ccc3c(c1)OCO3)CCC2)C(=O)Nc1ccc(S(N)(=O)=O)cc1` (stereo not drawn) gave LASV entry inh inconclusive, CHX counter 41.7, Shiga inhibitor 48.9 and Marburg entry inh inconclusive.
Cc1ccc(OCC(=O)Nc2cc3nn(-c4ccccc4)nc3cc2C)cc1 was read as LASV entry inh inactive.
O=[N+]([O-])c1cccc(N=Cc2sc3ccccc3c2O)c1 was read as CHX counter 38.1 and Shiga inhibitor 85.9.
Cc1ccccc1C(=O)N1CCC(n2nccc2NC(=O)CCOc2ccccc2)CC1 was read as LASV entry inh inactive, CHX counter inactive, Shiga inhibitor inactive and Marburg entry inh inactive.
For N#Cc1c(Nc2ccccc2)sc(C(=O)c2ccccc2)c1N the results were LASV entry inh inactive, CHX counter inactive, Shiga inhibitor inactive and Marburg entry inh inactive.
CCN(CC)CCCNC(=O)CN1N=C(c2ccc(OC)cc2)CCC1=O was read as LASV entry inh inconclusive, CHX counter inactive, Shiga inhibitor inactive and Marburg entry inh inactive.
`O=C(Nc1cccnc1)c1cccc(NC(=O)c2ccco2)c1` gave LASV entry inh inactive, CHX counter inactive, Shiga inhibitor inactive and Marburg entry inh inactive.
For O=[N+]([O-])NC1=NCN(Cc2ccco2)CN1Cc1ccco1 the results were LASV entry inh inactive, CHX counter inactive, Shiga inhibitor inactive and Marburg entry inh 0.282µM.
For CN(C(=O)c1cccnc1)c1nc(-c2ccccc2)cs1 the results were LASV entry inh inactive, CHX counter inactive, Shiga inhibitor inactive and Marburg entry inh inconclusive.
For COc1ccc(NC(=O)c2ccco2)cc1NC(=O)c1ccc(C)c(C)c1 the results were LASV entry inh inconclusive and Marburg entry inh inactive.
For Cc1ccc(Cc2cnc(NC(=O)c3cccs3)s2)cc1 the results were LASV entry inh inconclusive, CHX counter 45.6, Shiga inhibitor 192.5 and Marburg entry inh inconclusive.
`CC(OC(=O)c1ccc(NC(=O)CC#N)cc1)C(=O)Nc1nc(-c2ccccc2)cs1` (stereo not drawn) gave LASV entry inh inconclusive and Marburg entry inh inactive.
Screening COc1ccc(N2CCN(c3ncccn3)CC2)cc1 returned LASV entry inh inconclusive, CHX counter 24, Shiga inhibitor 152 and Marburg entry inh inactive.
For COc1ccc(Cn2ccc3nc(C)c(C(=O)Nc4ccc(OC(F)(F)F)cc4)cc3c2=O)cc1 the results were LASV entry inh inactive.
`COc1ccc(/C=C/C(=O)C2CC2)cc1COc1cccc(C)c1C` gave LASV entry inh 7.1µM, CHX counter inactive, Shiga inhibitor inactive and Marburg entry inh inconclusive.
For CCOC(=O)c1[nH]c2ccc(OC)cc2c1NC(=O)c1ccccc1C(=O)O the results were LASV entry inh inactive, CHX counter 34.9, Shiga inhibitor 63.7 and Marburg entry inh inconclusive.
For CCN(CC)c1ccc(/C=N/NC(=O)Cc2cccs2)cc1 the results were LASV entry inh inactive, CHX counter 33.3, Shiga inhibitor inactive and Marburg entry inh inactive.
Screening CCc1ccc(/C(C)=N/NC(=O)c2c[nH]c3ccccc23)s1 returned LASV entry inh inconclusive, CHX counter 17.9, Shiga inhibitor inactive and Marburg entry inh inconclusive.
COc1ccc(-c2cc(-c3ccccc3)c(C#N)c(=S)[nH]2)cc1 was read as CHX counter inactive and Shiga inhibitor inactive.
Screening Nc1ccc(C#Cc2ccccc2)cc1 returned LASV entry inh inactive, CHX counter 40.7, Shiga inhibitor 64.1 and Marburg entry inh inactive.
Screening CCOC(=O)c1ccccc1NC(=O)Cn1ncc2c1-c1ccccc1OC2 returned Marburg entry inh inactive.
Screening O=S(=O)(c1cccc(Br)c1)N1CCN(CCc2ccccc2)CC1 returned LASV entry inh inactive, CHX counter inactive, Shiga inhibitor inactive and Marburg entry inh inactive.
`CCCCNC(=O)CCCCCNS(=O)(=O)c1ccc(Br)cc1` gave CHX counter inactive and Shiga inhibitor inactive.
O=C(C1CCCN(S(=O)(=O)c2cccc3cccnc23)C1)N1CCN(c2ccc(F)cc2)CC1 (stereo not drawn) was read as CHX counter inactive and Shiga inhibitor inactive.
